Laboratory results: PubChem BioAssay (EPA / NIEHS)
Inconclusive results are not listed. Activity calls are given as the source filed them. How the source made its calls: active means hit-call score of the fitted dose curve at least 0.9, where 1 is the maximum; inconclusive means response in the unintended direction; inactive means score below 0.9.

Target: Nucleoli Translocation, AR (gene 367) (UniProt P10275)
Test: UPITT_HCI_U2OS_AR_TIF2_Nucleoli_Antagonist: University of Pittsburgh U2OS Androgen Receptor-Transcriptional Intermediary Factor 2 (AR-TIF2) Antagonism High Content Imaging Assay for Nucleoli Translocation (AID 2283997)
From the text: UPITT_AR_TIF2_PPIB is a cell-based, high-content imaging assay that uses U2OS, a human osteosarcoma cell line, expressing a human androgen receptor fused to red fluorescent protein and the coactivator TIF2 fused to green fluorescent protein. UPITT_HCI_U2OS_AR_TIF2_Nucleoli_Antagonist is one of four assay components measured from the UPITT_AR_TIF2_PPIB assay. It is designed to make measurements of red fluorescence localized in the nucleolar region of the cell nucleus as detected with high-content fluorescent imaging.Data from the assay component UPITT_HCI_U2OS_AR_TIF2_Nucleoli_Antagonist was analyzed into 1 assay endpoint. This assay endpoint, UPITT_HCI_U2OS_AR_TIF2_Nucleoli_Antagonist, was analyzed in the positive analysis fitting direction relative to DHT as the baseline of activity. Using a type of binding reporter, measures of receptor for loss-of-signal activity can be used to understand the binding at the pathway-level as it relates to the gene AR.
Daughter plates containing 2 uL of 10 mM compounds in DMSO were prepared and replicated from the 384-well Library of Pharmacologically Active Compounds (LOPAC) master plates using the Bravo outfitted with a 384-well transfer head. Aluminum adhesive plate seals were applied with an Abgene Seal-IT 100 (Rochester, NY) plate sealer, and the plates were stored at -20 C in a Matrical MatriMinistore (Spokane, WA) automated compound storage and retrieval system. For screening, LOPAC daughter plates were withdrawn from -20C storage, thawed to ambient temperature, centrifuged 1-2 min at 50 g, and the plate seals were removed before the transfer of 98 uL of serum-free tissue culture medium (SFM) into wells using the BioTek Microflo liquid handler (BioTek, Winooski, VT) to generate a 200 uM intermediate stock concentration of library compounds (2.0% DMSO). The diluted compounds were mixed by repeated aspiration and dispensation using a 384-well P30 dispensing head on the Evolution P3 (EP3) liquid handling platform (PerkinElmer, Waltham, MA) and then 5 uL of diluted compounds was transferred to the wells of assay plates. In the LOPAC screen, compounds were individually tested at a final concentration of 20 uM (0.2% DMSO). After the diluted compounds had been transferred from the daughter plates to the primary HCS assay plates, aluminum adhesive plate seals were applied and the diluted daughter plates were stored frozen at -20C. To confirm active compounds identified in the primary screen, we withdrew the LOPAC daughter plates containing the 200 uM intermediate concentration of library compounds (2.0% DMSO) from -20C storage, thawed them to ambient temperature, centrifuged them for 1-2 min at 50 g, and removed the plate seals. A work list was generated to direct the Multiprobe Janus liquid handling platform (PerkinElmer) to cherry pick 75 uL from the wells of the diluted daughter plates that were flagged active in the primary screen and to reformat these into a 384-well plate hit confirmation daughter plate. Five microliters of primary HCS active compounds was then transferred into triplicate wells of assay plates using a 384-well P30 dispensing head on the Evolution P3 (EP3) liquid handling platform (PerkinElmer). […] Daughter plates containing 2 uL of the serially diluted compounds in DMSO were prepared and replicated from the 384-well serial dilution master plates using the Bravo outfitted with a 384-well transfer head. Aluminum adhesive plate seals were applied and plates were stored at -20C. […] The ImageXpress Ultra (IXU) platform (Molecular Devices LLC, Sunnyvale, CA) and The ImageXpress Micro (IXM) platform were used for imaging.

Chain of Nucleoli Translocation, AR (gene 367) (P10275 whole entry, looked up): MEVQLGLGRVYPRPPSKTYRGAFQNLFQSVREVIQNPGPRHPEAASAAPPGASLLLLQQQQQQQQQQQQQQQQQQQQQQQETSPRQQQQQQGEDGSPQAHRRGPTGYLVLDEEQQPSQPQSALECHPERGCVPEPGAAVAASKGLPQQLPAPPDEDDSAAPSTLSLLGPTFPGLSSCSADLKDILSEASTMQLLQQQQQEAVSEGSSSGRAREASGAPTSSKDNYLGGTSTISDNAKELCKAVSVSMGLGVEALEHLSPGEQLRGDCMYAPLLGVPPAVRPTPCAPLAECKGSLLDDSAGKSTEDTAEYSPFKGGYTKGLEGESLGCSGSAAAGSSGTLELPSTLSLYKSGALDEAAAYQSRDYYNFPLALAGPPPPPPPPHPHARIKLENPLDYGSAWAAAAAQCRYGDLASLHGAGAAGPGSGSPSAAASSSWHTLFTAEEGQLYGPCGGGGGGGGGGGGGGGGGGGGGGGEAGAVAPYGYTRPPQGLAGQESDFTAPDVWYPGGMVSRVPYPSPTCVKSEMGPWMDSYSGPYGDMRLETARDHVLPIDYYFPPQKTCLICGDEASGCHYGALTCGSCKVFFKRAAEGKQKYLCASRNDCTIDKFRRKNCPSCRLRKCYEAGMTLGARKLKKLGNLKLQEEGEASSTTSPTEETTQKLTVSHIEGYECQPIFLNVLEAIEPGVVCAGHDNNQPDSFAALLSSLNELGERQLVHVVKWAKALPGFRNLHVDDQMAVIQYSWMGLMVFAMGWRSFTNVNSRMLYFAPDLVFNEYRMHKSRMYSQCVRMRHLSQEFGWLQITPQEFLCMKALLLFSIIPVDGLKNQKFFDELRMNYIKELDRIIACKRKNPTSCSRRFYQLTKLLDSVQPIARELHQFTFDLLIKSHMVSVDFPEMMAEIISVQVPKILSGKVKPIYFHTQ

| SMILES | outcome | AC50 |
| --- | --- | --- |
| OCc1ccccc1 | inactive | – |
| CCCCOC(=O)c1ccccc1 | inactive | – |
| CCN(CC)C(=S)SSC(=S)N(CC)CC | – | 19.8 µM (active) |
| OCCOCCOCCO | inactive | – |
| CCCCCCOC(=O)CC(CC(=O)OCCCCCC)(OC(=O)CCC)C(=O)OCCCCCC | inactive | – |
| COc1cc2c(c(OC)c1OC)-c1ccc(OC)c(=O)cc1[C@@H](NC(C)=O)CC2 | inactive | – |
| CCCCCCCCCCCCCCCCOS(=O)(=O)O | inactive | – |
| CCc1cccc(CC)c1N | inactive | – |
| COc1cc(C(C)C)c2c(c1)S(=O)(=O)N(COc1cc(=O)n3cccc(OCCN4CCCCC4)c3n1)C2=O | – | 5.14 µM (active) |
| Cc1nc(-c2ccccn2)ncc1C(=O)Nn1cc(C)c2cc(F)ccc21 | inactive | – |
| CCCCC(CC)C(=O)OCCOCCOCCOC(=O)C(CC)CCCC (stereo unspecified) | inactive | – |
